From PubChem BioAssay (NCI) come the findings set out here.

What all share (experiment): NCI-60 one-dose screen, 48 h (100 = growth as untreated, 0 = no growth, -100 = all killed)
In one experiment the test system is HCT-15 colon. Particulars: 10 µM unless noted.
The test system of a further experiment is HT29 colon. As to conditions: 10 µM unless noted.
For a further experiment, the system named is SNB-75 CNS. As to conditions: 10 µM unless noted.
For the next experiment, the system named is SNB-19 CNS. Particulars: 10 µM unless noted.
A further experiment relates to U251 CNS. As to conditions: 10 µM unless noted.
For another experiment, the system named is PC-3 prostate. As to conditions: 10 µM unless noted.
Another experiment has as its system SK-MEL-5 melanoma. As to conditions: 10 µM unless noted.
A further experiment relates to UACC-62 melanoma. Particulars: 10 µM unless noted.
The next experiment relates to LOX IMVI melanoma. Particulars: 10 µM.
For a further experiment, the system named is SK-MEL-28 melanoma. As to conditions: 10 µM unless noted.

The panel holds about 83,000 compounds, 20% with a hit somewhere; the sample as a whole holds those more often.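 Percent growth is the endpoint: 0 to 100 indicates growth inhibition (40 means 60% inhibition), 0 means no net growth, and negative values indicate cell death.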 A number with no mark means an inactive call. Active and inactive are the calls of the source. How the source made its calls: active means growth percent below 10; inactive means the rest.

Consider `O=C/C=C/c1ccc([N+](=O)[O-])cc1`, for which the growth is 105% with HCT-15 colon; 97.6% in the experiment on HT29 colon; 98.9% in the experiment on SNB-75 CNS; 95.3% in the experiment on SNB-19 CNS; 95.5% with U251 CNS; 98.7% with PC-3 prostate. For the same molecule, the growth in the experiment with SK-MEL-5 melanoma was 102%; with UACC-62 melanoma, 98.2%; in the experiment with LOX IMVI melanoma it was 83.8%; in the experiment on SK-MEL-28 melanoma it was 113%.
`CCC[CH2][Sn]1([CH2]CCC)[O]C2C(CO)OC(n3ccc(N)nc3=O)C2[O]1` (stereo unspecified): the growth with HCT-15 colon was -59.3% (active); in the experiment with HT29 colon, -69.8% (active); in the experiment with SNB-75 CNS, -21.2% (active); in the experiment with SNB-19 CNS, 28.4%; with PC-3 prostate, -11.3% (active); in the experiment on SK-MEL-5 melanoma, -72.1% (active). In addition, the results for the growth in the experiment with UACC-62 melanoma, in the experiment on LOX IMVI melanoma and in the experiment with SK-MEL-28 melanoma were -89% (active), -57% (active) and -90.3% (active), respectively.
Consider `CCCCCCCCCCCCN1C(C)=CS/C1=C\C=C\c1scc(C)[n+]1CCCCCCCCCCCC`, for which the growth is 56.6% in the experiment with HCT-15 colon; 11% in the experiment on HT29 colon; 34.3% with SNB-75 CNS; 40.2% with SNB-19 CNS; 3.86% (active) in the experiment with PC-3 prostate; -83.9% (active) with SK-MEL-5 melanoma. The growth with UACC-62 melanoma was 5.41% (active); in the experiment with LOX IMVI melanoma it was 25.9%; with SK-MEL-28 melanoma, 47.2%.
For `COc1cc(/C=C2\SC(=S)N(/C=C/c3nc4ccccc4[nH]c3=O)C2=O)cc(OC)c1OC`, the growth is 91.7% with HCT-15 colon; 90.6% with HT29 colon; 66.9% with SNB-75 CNS; 97.5% in the experiment on SNB-19 CNS; 81.8% in the experiment with U251 CNS; 95.2% with PC-3 prostate. Moreover, the growth in the experiment on UACC-62 melanoma was 81.9%; in the experiment with LOX IMVI melanoma, 56.7%; in the experiment with SK-MEL-28 melanoma, 90.5%.
Take `N#CC1c2ccccc2C=CN1C(=O)CCCl` (stereo unspecified): the growth in the experiment on HCT-15 colon was 84.9%; in the experiment with HT29 colon it was 78.3%; in the experiment with SNB-75 CNS it was 75.9%; with SNB-19 CNS it was 107%; with PC-3 prostate it was 104%; in the experiment on SK-MEL-5 melanoma it was 101%. The growth was 106% in the experiment on UACC-62 melanoma, 32.6% with LOX IMVI melanoma and 105% with SK-MEL-28 melanoma.
On to `O=C(c1ccccc1)c1cc2ccccc2oc1=O`, for which the growth is 108% with HCT-15 colon; 113% in the experiment with HT29 colon; 71.8% with SNB-75 CNS; 97.4% in the experiment with SNB-19 CNS; 90.2% in the experiment on U251 CNS; 72.3% in the experiment on PC-3 prostate. Further, the values for the growth in the experiment on UACC-62 melanoma, in the experiment on LOX IMVI melanoma and in the experiment with SK-MEL-28 melanoma were 93.4%, 89.8% and 119%, respectively.
For the molecule `COc1ccc(C(Cn2ccnc2)Sc2ccc(Cl)c(Cl)c2)cc1` (stereo unspecified), the growth is 79.7% in the experiment with HCT-15 colon; 59.6% in the experiment with HT29 colon; 89.2% with SNB-75 CNS; 98.6% in the experiment with SNB-19 CNS; 63.1% in the experiment on PC-3 prostate; 66.5% with SK-MEL-5 melanoma. Also, the growth with UACC-62 melanoma is 77.6%; with LOX IMVI melanoma, 84.4%; in the experiment with SK-MEL-28 melanoma, 85.3%.
Take `CC(/C=N/NC(N)=S)Cc1ccc(C(C)C)cc1` (stereo unspecified): the growth with HCT-15 colon is 80.2%; with HT29 colon, 47.1%; in the experiment with SNB-75 CNS it was 71.4%; in the experiment with SNB-19 CNS it was 69.3%; in the experiment with U251 CNS, 88.7%; in the experiment on PC-3 prostate it was 73.5%. Moreover, the growth was 54.5% in the experiment on UACC-62 melanoma, 79.5% in the experiment with LOX IMVI melanoma and 82.4% in the experiment with SK-MEL-28 melanoma.
For `COc1cc(OC)c(/C=C/c2c3ccccc3cc[n+]2C)c(OC)c1`, the growth with HCT-15 colon is 97.9%; in the experiment on HT29 colon, 1.89% (active); in the experiment on SNB-75 CNS it was 12.3%; in the experiment on SNB-19 CNS, 35.8%; in the experiment with PC-3 prostate it was 19.2%; in the experiment on SK-MEL-5 melanoma it was -14% (active). The growth in the experiment with UACC-62 melanoma was 15.7%; in the experiment with LOX IMVI melanoma, -39.1% (active); in the experiment with SK-MEL-28 melanoma it was 30.1%.
As for `CCCCCC/C=C1\CCC(CN2CCCC2)C1=O` (stereo unspecified), the growth was 77.1% in the experiment on HCT-15 colon; 120% with HT29 colon; 90.9% in the experiment with SNB-75 CNS; 92.6% in the experiment on SNB-19 CNS; 89.7% in the experiment with PC-3 prostate; 96.9% with SK-MEL-5 melanoma. For the same molecule, the growth in the experiment with UACC-62 melanoma is 99.2%; with LOX IMVI melanoma, 59.8%; in the experiment with SK-MEL-28 melanoma it was 114%.
For the molecule `Cc1cc(C)c(C#N)c(Sc2nc(C)c([N+](=O)[O-])c(C)c2C#N)n1`, the growth was 58.8% in the experiment with HCT-15 colon; 35.8% in the experiment with HT29 colon; 66% in the experiment with SNB-75 CNS; 98.4% with SNB-19 CNS; 77.1% with PC-3 prostate; 86.5% in the experiment with SK-MEL-5 melanoma. Besides, the figures for the growth in the experiment with UACC-62 melanoma, in the experiment with LOX IMVI melanoma and in the experiment with SK-MEL-28 melanoma were 66.8%, 1.66% (active) and 78.7%, respectively.
`O=[N+]([O-])CC(O)c1ccccc1` (stereo unspecified): the growth in the experiment on HCT-15 colon was 96.6%; in the experiment with HT29 colon it was 113%; with SNB-75 CNS, 91.6%; with SNB-19 CNS, 101%; in the experiment with U251 CNS, 98.7%; with PC-3 prostate, 94.9%. Further, the values for the growth with UACC-62 melanoma, with LOX IMVI melanoma and in the experiment on SK-MEL-28 melanoma were 99.1%, 84.5% and 108%, respectively.
Turning to `CCC(=O)c1cc([N+](=O)[O-])c(Br)s1`, the growth in the experiment with HCT-15 colon is 61%; with HT29 colon, 41.6%; in the experiment on SNB-75 CNS, 95.7%; with SNB-19 CNS, 99.8%; in the experiment with U251 CNS, 93.4%; with PC-3 prostate, 101%. The growth with UACC-62 melanoma is 105%; in the experiment with LOX IMVI melanoma, -41.2% (active); with SK-MEL-28 melanoma, 110%.
With `CCCC[n+]1c(/C=C\c2c(OC)cc(OC)cc2OC)ccc2ccccc21`, the growth in the experiment on HCT-15 colon is 35.1%; with HT29 colon, -33.5% (active); in the experiment on SNB-75 CNS, -13.2% (active); in the experiment with SNB-19 CNS, 19%; with PC-3 prostate, 2.91% (active); in the experiment on SK-MEL-5 melanoma, -97.2% (active). The results for the growth with UACC-62 melanoma, in the experiment on LOX IMVI melanoma and in the experiment on SK-MEL-28 melanoma were -37.2% (active), -75.5% (active) and -10.8% (active), respectively.
For `O=C(Cc1ccccc1)C(F)(F)F`, the growth was 107% with HCT-15 colon; 112% in the experiment on HT29 colon; 92.4% in the experiment on SNB-75 CNS; 109% in the experiment with SNB-19 CNS; 97.8% in the experiment on U251 CNS; 96.3% in the experiment on PC-3 prostate. Further, the results for the growth in the experiment with UACC-62 melanoma, in the experiment on LOX IMVI melanoma and in the experiment on SK-MEL-28 melanoma were 104%, 96.5% and 99.2%, respectively.
